In PMC7862700, “An all-to-all approach to the identification of sequence-specific readers for epigenetic DNA modifications on cytosine” one finds binding signal data, which are given here for 1 sequence.

What all share (assay): DAPPL (digital affinity profiling via proximity ligation, sequencing); 10 mM Tris-HCl pH 7.5, 50 mM NaCl, 1 mM DTT, 4% glycerol, room temperature, 30 min; GST-TFs on glutathione beads, 16-mer random dsDNA library, 0.1% formaldehyde crosslink after washing; high values mean tight binding
Test [1] deals with T1, FEV (Homo sapiens, UniProt Q99581 1-238).
T1 sequence: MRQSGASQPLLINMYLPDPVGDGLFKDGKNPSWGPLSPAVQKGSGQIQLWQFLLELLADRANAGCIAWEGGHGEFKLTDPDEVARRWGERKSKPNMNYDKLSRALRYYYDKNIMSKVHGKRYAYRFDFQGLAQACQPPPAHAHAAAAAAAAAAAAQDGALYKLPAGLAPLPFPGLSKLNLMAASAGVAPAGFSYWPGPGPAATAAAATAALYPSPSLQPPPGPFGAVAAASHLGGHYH
The note with it: protein: recombinant; tags: N-terminal GST; dsDNA, one strand shown. The procedure, abridged: (§1)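 Pools of DNA-barcoded human transcription factors, expressed in yeast as GST fusions on glutathione beads and combined with a tag-only sample, were incubated with 200 nmole of a 16-mer random double-stranded DNA library. Incubation took 30 min at room temperature in Tris/NaCl/DTT/glycerol buffer and was followed by washing, 0.1% formaldehyde crosslinking, proximity ligation (BsaI/T4 ligase, 1 h, 37 °C), PCR amplification and sequencing on an Illumina NextSeq500. Binding signal is the ratio of a hexamer's read frequency for a factor to its frequency for the tag-only sample.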

Test [2] addresses ETV5 (Homo sapiens, UniProt P41161 1-510). The conditions noted are these: protein: recombinant; tags: N-terminal GST; dsDNA, one strand shown. The essentials: as §1
The target in test [3] is HSF1 (Homo sapiens, UniProt Q00613 1-529). The note with it: protein: recombinant; tags: N-terminal GST; chain copies: 3; dsDNA, one strand shown. The procedure, abridged:
as §1

In test [4] the target is T2, SPIC (Homo sapiens, UniProt Q8N5J4 1-248).
T2 sequence: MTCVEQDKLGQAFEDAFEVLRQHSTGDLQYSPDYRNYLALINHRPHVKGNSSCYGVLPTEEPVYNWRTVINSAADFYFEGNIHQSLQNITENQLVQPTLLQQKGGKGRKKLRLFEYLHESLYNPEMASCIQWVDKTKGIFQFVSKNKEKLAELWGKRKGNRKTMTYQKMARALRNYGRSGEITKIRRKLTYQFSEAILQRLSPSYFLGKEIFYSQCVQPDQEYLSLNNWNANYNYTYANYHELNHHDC
The conditions noted are these: protein: recombinant; tags: N-terminal GST; dsDNA, one strand shown. The procedure, abridged: as §1

In test [5] the target is ELF4 (Homo sapiens, UniProt Q99607 1-663). The note with it: protein: recombinant; tags: N-terminal GST; dsDNA, one strand shown. The procedure, abridged: as §1
Sequence of ELF4 (Q99607 whole entry): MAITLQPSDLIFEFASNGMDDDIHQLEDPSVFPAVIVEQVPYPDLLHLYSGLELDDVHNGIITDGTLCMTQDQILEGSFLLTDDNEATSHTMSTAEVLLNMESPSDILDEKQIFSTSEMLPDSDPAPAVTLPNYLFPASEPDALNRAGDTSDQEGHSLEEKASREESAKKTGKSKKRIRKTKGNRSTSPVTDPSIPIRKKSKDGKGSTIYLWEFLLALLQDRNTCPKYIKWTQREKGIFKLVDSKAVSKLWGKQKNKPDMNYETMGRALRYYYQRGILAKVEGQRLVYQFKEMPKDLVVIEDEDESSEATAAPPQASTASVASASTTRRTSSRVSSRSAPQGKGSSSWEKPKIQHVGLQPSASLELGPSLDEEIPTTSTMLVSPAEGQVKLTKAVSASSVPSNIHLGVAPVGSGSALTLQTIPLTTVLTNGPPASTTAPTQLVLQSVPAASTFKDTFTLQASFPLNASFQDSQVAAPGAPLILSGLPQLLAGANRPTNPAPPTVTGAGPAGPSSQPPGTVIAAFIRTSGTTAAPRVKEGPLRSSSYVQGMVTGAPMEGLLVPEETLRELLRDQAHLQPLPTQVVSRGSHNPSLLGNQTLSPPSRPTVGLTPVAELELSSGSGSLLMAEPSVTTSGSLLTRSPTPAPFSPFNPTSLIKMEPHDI
The target of test [6] is T3, ELK4 (Homo sapiens, UniProt P28324-2 1-405).
T3 sequence: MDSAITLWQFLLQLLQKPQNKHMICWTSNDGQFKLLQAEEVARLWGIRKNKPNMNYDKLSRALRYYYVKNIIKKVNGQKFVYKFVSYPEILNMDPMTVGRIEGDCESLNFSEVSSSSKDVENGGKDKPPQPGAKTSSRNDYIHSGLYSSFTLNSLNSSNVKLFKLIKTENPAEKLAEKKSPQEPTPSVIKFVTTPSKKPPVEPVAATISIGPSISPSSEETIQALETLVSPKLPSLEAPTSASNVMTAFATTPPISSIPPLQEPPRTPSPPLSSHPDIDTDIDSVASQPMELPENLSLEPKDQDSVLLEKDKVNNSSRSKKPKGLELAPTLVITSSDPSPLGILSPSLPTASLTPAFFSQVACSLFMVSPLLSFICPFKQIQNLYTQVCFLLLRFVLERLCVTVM
The conditions noted are these: protein: recombinant; tags: N-terminal GST; dsDNA, one strand shown. The procedure, abridged:
as §1

The target of test [7] is T4, ETV2 (Homo sapiens, UniProt O00321 1-342).
T4 sequence: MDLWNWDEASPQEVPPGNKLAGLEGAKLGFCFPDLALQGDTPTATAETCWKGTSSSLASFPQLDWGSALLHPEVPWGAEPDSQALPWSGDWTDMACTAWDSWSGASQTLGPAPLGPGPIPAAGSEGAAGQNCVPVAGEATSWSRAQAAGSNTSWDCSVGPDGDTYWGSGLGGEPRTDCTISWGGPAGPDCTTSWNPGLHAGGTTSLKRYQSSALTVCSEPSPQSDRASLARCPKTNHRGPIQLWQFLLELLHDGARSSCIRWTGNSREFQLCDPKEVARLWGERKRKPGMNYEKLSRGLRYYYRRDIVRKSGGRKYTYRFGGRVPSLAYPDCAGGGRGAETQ
The conditions noted are these: protein: recombinant; tags: N-terminal GST; dsDNA, one strand shown. The essentials: as §1

Test [8] addresses T5, ELF3 (Homo sapiens, UniProt P78545 1-371).
T5 sequence: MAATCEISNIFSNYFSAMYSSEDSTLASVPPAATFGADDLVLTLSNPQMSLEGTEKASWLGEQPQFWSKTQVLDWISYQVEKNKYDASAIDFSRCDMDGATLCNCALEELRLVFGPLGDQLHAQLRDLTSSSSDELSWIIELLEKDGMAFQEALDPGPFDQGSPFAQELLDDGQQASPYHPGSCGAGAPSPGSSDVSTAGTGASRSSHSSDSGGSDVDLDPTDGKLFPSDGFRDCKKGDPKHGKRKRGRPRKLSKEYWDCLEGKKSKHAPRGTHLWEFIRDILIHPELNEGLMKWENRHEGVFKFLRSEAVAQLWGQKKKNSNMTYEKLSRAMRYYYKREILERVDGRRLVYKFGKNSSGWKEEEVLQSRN
The conditions noted are these: protein: recombinant; tags: N-terminal GST; dsDNA, one strand shown. The essentials: as §1

The target of test [9] is CRX (Homo sapiens, UniProt O43186 1-299). The conditions noted are these: protein: recombinant; tags: N-terminal GST; dsDNA, one strand shown. The procedure, abridged:
as §1

For test [10], the target named is ETV1 (Homo sapiens, UniProt P50549 1-477). The conditions noted are these: protein: recombinant; tags: N-terminal GST; dsDNA, one strand shown. The essentials: as §1
Sequence of ETV1 (P50549 whole entry): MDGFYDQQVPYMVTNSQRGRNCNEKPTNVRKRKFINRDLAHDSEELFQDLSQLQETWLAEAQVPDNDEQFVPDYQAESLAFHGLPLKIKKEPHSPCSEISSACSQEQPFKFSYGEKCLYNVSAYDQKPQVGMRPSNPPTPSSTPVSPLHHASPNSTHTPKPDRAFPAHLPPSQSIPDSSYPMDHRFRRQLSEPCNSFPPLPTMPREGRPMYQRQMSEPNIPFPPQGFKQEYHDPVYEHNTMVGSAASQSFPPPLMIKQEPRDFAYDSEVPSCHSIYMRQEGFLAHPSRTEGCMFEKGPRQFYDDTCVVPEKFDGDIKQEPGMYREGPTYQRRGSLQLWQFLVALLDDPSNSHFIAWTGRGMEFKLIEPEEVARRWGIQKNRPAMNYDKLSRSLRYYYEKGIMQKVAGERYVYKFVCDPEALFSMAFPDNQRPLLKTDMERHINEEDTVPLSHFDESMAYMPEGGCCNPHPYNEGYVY
Test [11] addresses T6, ERF (Homo sapiens, UniProt P50548 1-548).
T6 sequence: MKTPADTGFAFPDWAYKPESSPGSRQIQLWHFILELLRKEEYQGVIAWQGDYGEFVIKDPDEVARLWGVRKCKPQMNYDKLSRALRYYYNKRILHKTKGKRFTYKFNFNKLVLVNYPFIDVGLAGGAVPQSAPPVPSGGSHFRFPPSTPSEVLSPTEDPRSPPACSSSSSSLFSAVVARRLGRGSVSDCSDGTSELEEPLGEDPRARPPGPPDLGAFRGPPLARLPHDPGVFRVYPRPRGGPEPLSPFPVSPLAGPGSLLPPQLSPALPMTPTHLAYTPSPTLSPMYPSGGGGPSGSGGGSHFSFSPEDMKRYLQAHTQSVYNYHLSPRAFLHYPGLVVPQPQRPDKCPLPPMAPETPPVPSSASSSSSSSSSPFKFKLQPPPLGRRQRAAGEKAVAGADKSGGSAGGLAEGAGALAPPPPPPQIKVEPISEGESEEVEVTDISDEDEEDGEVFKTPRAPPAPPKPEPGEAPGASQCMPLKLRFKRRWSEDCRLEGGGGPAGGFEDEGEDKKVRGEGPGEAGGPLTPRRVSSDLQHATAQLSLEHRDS
The note with it: protein: recombinant; tags: N-terminal GST; dsDNA, one strand shown. The essentials:
as §1

The target of test [12] is T7, ETV3L (Homo sapiens, UniProt Q6ZN32 1-361).
T7 sequence: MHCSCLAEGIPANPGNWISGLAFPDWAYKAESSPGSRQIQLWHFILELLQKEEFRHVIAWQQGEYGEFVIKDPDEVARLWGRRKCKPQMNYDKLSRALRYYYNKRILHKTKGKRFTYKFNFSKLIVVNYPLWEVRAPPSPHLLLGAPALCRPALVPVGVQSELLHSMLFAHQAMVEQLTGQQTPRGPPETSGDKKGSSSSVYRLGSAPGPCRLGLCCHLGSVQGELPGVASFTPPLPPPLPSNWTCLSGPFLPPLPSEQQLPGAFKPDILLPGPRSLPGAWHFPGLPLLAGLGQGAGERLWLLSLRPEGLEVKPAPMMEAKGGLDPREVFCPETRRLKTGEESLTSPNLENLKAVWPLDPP
The conditions noted are these: protein: recombinant; tags: N-terminal GST; dsDNA, one strand shown. The procedure, abridged: as §1

Test [13] addresses T8, ETS2 (Homo sapiens, UniProt P15036 1-469).
T8 sequence: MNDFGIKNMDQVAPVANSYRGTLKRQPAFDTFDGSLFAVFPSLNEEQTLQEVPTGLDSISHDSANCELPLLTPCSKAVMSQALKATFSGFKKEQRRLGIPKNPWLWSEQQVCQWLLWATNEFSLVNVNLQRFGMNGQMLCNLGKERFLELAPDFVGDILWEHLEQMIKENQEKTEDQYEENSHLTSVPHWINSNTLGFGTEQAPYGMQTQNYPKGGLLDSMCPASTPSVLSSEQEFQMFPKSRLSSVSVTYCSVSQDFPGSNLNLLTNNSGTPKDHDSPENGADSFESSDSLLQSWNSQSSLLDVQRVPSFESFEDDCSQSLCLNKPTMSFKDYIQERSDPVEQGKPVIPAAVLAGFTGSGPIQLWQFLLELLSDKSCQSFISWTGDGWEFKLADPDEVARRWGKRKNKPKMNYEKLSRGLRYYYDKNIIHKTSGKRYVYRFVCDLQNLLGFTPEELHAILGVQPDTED
The conditions noted are these: protein: recombinant; tags: N-terminal GST; dsDNA, one strand shown. The essentials: as §1

Test [14] deals with T9, SPDEF (Homo sapiens, UniProt O95238 1-335).
T9 sequence: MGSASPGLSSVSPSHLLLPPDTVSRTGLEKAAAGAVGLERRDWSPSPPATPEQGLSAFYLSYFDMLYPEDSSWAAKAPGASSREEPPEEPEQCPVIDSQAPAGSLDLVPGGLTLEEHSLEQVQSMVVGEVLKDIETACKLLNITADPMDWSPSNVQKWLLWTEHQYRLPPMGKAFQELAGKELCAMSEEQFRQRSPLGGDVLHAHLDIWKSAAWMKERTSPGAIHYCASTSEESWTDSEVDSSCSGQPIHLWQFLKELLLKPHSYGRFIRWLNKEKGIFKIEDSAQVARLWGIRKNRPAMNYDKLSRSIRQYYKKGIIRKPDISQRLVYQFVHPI
The note with it: protein: recombinant; tags: N-terminal GST; dsDNA, one strand shown. The essentials: as §1

Test [15] deals with T10, ETV7 (Homo sapiens, UniProt Q9Y603 1-341).
T10 sequence: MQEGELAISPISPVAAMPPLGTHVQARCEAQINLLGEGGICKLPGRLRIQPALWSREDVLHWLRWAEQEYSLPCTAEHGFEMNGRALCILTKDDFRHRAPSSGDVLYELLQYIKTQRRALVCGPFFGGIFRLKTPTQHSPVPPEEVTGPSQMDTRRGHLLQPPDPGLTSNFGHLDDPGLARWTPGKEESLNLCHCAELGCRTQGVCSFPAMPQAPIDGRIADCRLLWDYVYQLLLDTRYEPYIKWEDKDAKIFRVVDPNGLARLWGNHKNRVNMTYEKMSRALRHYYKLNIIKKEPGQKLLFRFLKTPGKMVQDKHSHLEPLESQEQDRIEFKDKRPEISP
The note with it: protein: recombinant; tags: N-terminal GST; dsDNA, one strand shown. The procedure, abridged: as §1

The target of test [16] is T11, ELF5 (Homo sapiens, UniProt Q9UKW6-2 1-255).
T11 sequence: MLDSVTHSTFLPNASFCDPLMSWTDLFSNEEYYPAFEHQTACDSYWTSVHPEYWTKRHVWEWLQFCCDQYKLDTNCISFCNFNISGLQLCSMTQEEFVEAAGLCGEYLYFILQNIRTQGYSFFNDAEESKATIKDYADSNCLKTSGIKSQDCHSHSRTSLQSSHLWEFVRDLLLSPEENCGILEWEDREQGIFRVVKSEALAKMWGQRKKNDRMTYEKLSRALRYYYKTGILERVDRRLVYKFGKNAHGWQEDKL
The conditions noted are these: protein: recombinant; tags: N-terminal GST; dsDNA, one strand shown. The essentials: as §1

Test [17] concerns the target T12, ETV3 (Homo sapiens, UniProt P41162-2 1-143).
T12 sequence: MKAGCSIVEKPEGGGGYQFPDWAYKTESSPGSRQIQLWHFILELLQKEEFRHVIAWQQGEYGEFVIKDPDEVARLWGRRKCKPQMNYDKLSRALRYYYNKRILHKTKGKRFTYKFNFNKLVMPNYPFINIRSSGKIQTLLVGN
The note with it: protein: recombinant; tags: N-terminal GST; dsDNA, one strand shown. The essentials: as §1

The target of test [18] is ETV6 (Homo sapiens, UniProt P41212 1-452). The note with it: protein: recombinant; tags: N-terminal GST; dsDNA, one strand shown. The procedure, abridged: as §1
Sequence of ETV6 (P41212 whole entry): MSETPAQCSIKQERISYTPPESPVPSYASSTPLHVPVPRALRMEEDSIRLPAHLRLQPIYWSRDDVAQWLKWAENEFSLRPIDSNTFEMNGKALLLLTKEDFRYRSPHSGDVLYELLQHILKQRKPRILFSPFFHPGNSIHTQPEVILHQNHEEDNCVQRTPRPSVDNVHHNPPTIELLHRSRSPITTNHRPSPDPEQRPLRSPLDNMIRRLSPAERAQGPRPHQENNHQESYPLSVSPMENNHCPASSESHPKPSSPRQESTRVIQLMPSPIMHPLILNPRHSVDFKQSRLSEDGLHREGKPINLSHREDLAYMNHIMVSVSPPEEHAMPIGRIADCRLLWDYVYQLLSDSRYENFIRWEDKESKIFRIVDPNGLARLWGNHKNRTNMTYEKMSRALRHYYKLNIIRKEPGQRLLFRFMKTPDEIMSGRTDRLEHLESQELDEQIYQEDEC

Sequence of HSF1 (Q00613 whole entry): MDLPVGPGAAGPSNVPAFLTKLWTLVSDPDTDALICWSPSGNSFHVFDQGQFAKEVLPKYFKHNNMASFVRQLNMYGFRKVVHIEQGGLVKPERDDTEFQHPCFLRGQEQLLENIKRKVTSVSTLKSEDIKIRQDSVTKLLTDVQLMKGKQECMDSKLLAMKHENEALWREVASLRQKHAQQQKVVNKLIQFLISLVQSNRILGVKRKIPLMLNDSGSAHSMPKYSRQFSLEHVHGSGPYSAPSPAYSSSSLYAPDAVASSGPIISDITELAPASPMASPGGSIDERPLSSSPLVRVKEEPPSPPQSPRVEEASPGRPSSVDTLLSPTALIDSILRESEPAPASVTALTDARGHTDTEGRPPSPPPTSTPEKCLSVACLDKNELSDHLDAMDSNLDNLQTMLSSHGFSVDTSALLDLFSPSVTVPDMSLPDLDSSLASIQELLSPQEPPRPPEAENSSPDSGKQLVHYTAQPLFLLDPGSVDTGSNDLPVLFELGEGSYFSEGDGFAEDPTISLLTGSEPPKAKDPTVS
Sequence of ETV5 (P41161 whole entry): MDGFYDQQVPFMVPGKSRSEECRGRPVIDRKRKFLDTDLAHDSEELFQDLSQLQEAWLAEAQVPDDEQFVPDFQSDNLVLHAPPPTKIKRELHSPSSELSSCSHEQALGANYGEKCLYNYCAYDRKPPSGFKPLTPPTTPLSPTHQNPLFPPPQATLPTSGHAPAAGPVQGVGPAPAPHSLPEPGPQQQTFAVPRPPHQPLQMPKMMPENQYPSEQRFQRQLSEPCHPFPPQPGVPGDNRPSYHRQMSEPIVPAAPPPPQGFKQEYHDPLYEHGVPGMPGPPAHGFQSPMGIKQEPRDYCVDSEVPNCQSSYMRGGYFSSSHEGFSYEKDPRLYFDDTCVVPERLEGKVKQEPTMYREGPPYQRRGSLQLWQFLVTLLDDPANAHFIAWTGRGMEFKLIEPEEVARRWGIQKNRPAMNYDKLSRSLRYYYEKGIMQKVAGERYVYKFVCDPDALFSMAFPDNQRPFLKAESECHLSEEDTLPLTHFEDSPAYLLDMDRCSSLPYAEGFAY
Sequence of CRX (O43186 whole entry): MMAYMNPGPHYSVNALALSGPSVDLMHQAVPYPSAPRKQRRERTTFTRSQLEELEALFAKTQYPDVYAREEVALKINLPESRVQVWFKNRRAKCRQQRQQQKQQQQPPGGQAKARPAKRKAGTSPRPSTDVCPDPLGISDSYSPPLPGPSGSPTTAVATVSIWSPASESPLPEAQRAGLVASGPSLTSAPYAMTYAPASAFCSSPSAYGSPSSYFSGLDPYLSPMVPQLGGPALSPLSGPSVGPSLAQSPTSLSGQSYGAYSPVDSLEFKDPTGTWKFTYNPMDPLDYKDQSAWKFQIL

Turning to TCTTCC, the binding signal in test [1] was 2.55 fold enrichment (6-mer frequency, TF over GST control); in test [2], 2.85 fold enrichment (6-mer frequency, TF over GST control); in test [3], 1.69 fold enrichment (6-mer frequency, TF over GST control); in test [4], 2.31 fold enrichment (6-mer frequency, TF over GST control); in test [5], 2.35 fold enrichment (6-mer frequency, TF over GST control); in test [6], 2.38 fold enrichment (6-mer frequency, TF over GST control). For the same sequence, the binding signal in [7] is 2.61 fold enrichment (6-mer frequency, TF over GST control); in test [8] it was 2.33 fold enrichment (6-mer frequency, TF over GST control); in [9], 1.34 fold enrichment (6-mer frequency, TF over GST control); in test [10], 2.62 fold enrichment (6-mer frequency, TF over GST control); in [11] it was 2.26 fold enrichment (6-mer frequency, TF over GST control); in test [12], 2.66 fold enrichment (6-mer frequency, TF over GST control). Further, the binding signal in [13] is 2.8 fold enrichment (6-mer frequency, TF over GST control); in [14] it was 2.45 fold enrichment (6-mer frequency, TF over GST control); in test [15], 2.35 fold enrichment (6-mer frequency, TF over GST control); in test [16], 4.14 fold enrichment (6-mer frequency, TF over GST control); in test [17], 2.74 fold enrichment (6-mer frequency, TF over GST control); in test [18], 2.8 fold enrichment (6-mer frequency, TF over GST control).
